TRHR agonist – activates the human TRH receptor | P34981 | activation, % at 2 µM | 360,000 tested, 0.18% active | TRHR cells, calcium flux fluo-8, FDSS agonist mode; note: 0% is about no effect
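Steps: seed TRHR cells overnight; add fluo-8 no-wash Ca dye, RT 30 min–1.5 h; record 10 s baseline; pin-transfer compounds; monitor fluorescence 1 cycle/s for the agonist window. Calcium increases flag candidate agonists.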
D1 ag – human D1 receptor agonism. 360,000 tested, 1% active. activation, % at 2 µM. HEK293 T-REx D1 cells, calcium flux, agonist mode. P21728; note: 0% is about no effect
Target sequence (P21728 whole entry, looked up): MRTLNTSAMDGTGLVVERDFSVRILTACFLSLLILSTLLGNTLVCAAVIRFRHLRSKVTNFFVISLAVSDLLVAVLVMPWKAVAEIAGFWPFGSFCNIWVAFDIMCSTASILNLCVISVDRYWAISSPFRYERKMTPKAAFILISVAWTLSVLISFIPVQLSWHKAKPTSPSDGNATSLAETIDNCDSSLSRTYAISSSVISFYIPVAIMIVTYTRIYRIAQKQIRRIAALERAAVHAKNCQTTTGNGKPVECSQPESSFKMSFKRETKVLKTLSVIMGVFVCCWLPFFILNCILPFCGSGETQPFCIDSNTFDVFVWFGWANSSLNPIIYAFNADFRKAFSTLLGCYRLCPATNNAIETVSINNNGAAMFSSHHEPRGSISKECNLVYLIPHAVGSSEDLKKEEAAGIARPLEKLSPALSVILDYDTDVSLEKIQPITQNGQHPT
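Inducible HEK293 T-REx D1 cells, force-coupled to calcium signalling, were plated at 4000 cells/well with tetracycline and held overnight at 30 C. After no-wash calcium dye loading, compound-evoked calcium rise over 180 s flagged agonists.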
D1 antagonist – blocks dopamine activation of the human D1 receptor; P21728; HEK293 TREx D1 cells, calcium flux, dopamine EC80; stronger effect = lower value; activity change, negative = inhibition, % at 10 µM; 360,000 tested, 3.2% active; AID 504652; in the data active = activity change below about -30%; note: % is set by controls: 0 for no effect and ±100 for the full control effect
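Cells carrying a force-coupled, tetracycline-inducible human D1 receptor report calcium flux. Each well gets a 10 s baseline, compound with 180 s monitoring, then an EC80 dopamine stimulus with a second 180 s kinetic read.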
TRHR PAM – allosterically enhances the human TRH receptor; P34981; TRHR cells, fluo-8 calcium fluorescence, EC20 TRH enhancement; enhancement, % at 2 µM; AID 493056; 360,000 tested, 0.66% active; in the data active = enhancement above about 30%; note: 0% is about no effect
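TRHR-expressing cells loaded with fluo-8 calcium dye were read kinetically (ex 480/em 530) during compound addition, then stimulated with an EC20 of TRH (10 nM final). Enhancement of the Gq-mediated intracellular calcium response was scored.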
D1 PAM – enhances dopamine response at the human D1 receptor; P21728; 360,000 tested, 0.036% active; potentiation, % at 10 µM; HEK293 TREx D1 cells, calcium flux, dopamine EC20 potentiation; in the data active = potentiation above about 30%; note: 0% is about no effect
Numbers without * were called inactive; nt = not tested or not shown; ! = not active in a repeat. The list is not random: actives were taken first. Their share in the collection is about 4.6%. Cut-off read from the data, not from the text of the source, unless noted: active = activation above about 30%; inactive = the rest.

SMILES	TRHR agonist	D1 ag	D1 antagonist	TRHR PAM	D1 PAM
CCN1CCN(CCCNC(=O)c2cc3c(s2)-c2c(C)cccc2OC3)CC1	0.0	5.0	-7.0	-4.7	-8.1
COc1ccc(OC)c(NC(=O)CN(c2ccc(C)cc2)S(=O)(=O)c2c(C)n[nH]c2C)c1	-0.6	2.2	13.5	1.7	-0.9
O=C(Nc1cccc(Br)c1)c1cc(-c2ccc3c(c2)OCCO3)on1	-0.7	15.8	-40.8*	5.1	-1.9
CCN(Cc1ccccc1)S(=O)(=O)c1ccc(N2CCCCS2(=O)=O)cc1	-0.4	11.7	-31.2*	-6.2	0.8
Cc1ccc(NC(=S)NC2CCN(Cc3ccccc3)CC2)cc1	0.5	17.1	-64.2*	3.8	-4.8
O=C(CSc1nccc(=O)[nH]1)Nc1ccc2c(c1)OCCO2	1.0	0.5	-57.8*	4.1	-0.8
COc1ccc(NC(=O)c2cccc(N3C(=O)C4C5C=CC(C5)C4C3=O)c2)c(OC)c1 (stereo unspecified)	-0.3	2.0	-8.4	1.5	-2.6
C#CCn1c(-c2cccs2)nc2ccccc21	0.6	2.3	22.6	31.7*	-5.0
O=C1c2cccc3c([N+](=O)[O-])ccc(c23)C(=O)N1O	0.5	3.3	-8.2	-2.8	2.7
Cc1oc(-c2cccc(Br)c2)nc1CSc1nc2ncccc2[nH]1	0.0	1.0	0.3	5.4	6.0
Cc1cc(Cl)nc(-c2ccccc2)n1	0.5	0.7	-3.6	13.2	-3.7
CCOC(=O)c1c(NC(=O)COc2ccc(F)cc2)sc2c1CCC(C)C2 (stereo unspecified)	-0.5	0.3	-14.5	7.8	0.6
CCOc1ccc(C(=O)Nc2onc3c2CCCC3)cc1	-0.1	-2.5	-13.4	2.0	-1.4
O=C(Oc1cc(=O)oc2c1c(=O)n1c3c(cccc23)CC1)c1ccccc1	-1.0	4.0	-38.2*	-1.0	7.0
O=C(NCCCN1CCCCC1)c1cc(Sc2ccc(Cl)cc2)nc2ccccc12	0.9	17.5	-17.9	-1.5	-2.1
CC1CCc2sc(C(=O)Nc3ccc(N4CCOCC4)cc3)cc2C1 (stereo unspecified)	0.7	4.0	-7.2	16.6	2.4
N#CC(C#N)=C(Nc1ccc(F)cc1)SCc1cccc(Br)c1	2.8	30.0	-42.4*	-5.3	-10.4
CCOc1ccc(NC(=O)N2CCC(CN3CCc4ccccc4C3)CC2)cc1	0.0	-1.5	-2.7	6.5	3.3
CCN(CC)S(=O)(=O)c1ccc2c(c1)N(CC(=O)Nc1cccc(C(C)=O)c1)C(=O)CO2	-0.1	-0.4	-1.0	20.0	-3.4
Cc1ccccc1OCC(O)CNC1CCC(NCC(O)COc2ccccc2C)CC1 (stereo unspecified)	2.0	24.7	-24.9	10.4	-5.8
CCOC(=O)/C(=C\C=C1/Sc2ccccc2N1CC)C(C)=O	71.2*	289.6*	-29.2	13.4	-1.4
O=C(NCCCn1ccnc1)C(=O)NCC1OCCN1S(=O)(=O)c1ccc(Cl)cc1 (stereo unspecified)	0.0	-1.2	-10.8	5.3	-1.2
CC(C)C(=O)NC(=S)Nc1ccc(S(=O)(=O)NC2CCCCC2)cc1	1.3	10.8	-32.1*	-2.1	-4.7
COc1cccc(Nc2ccc(-n3ccnc3)nn2)c1	-0.3	-0.1	-66.5*	2.8	-8.4
CCS(=O)(=O)N1CC(=O)N(c2ccc(C)c(C)c2)C(C)(C(=O)NC2CCCCC2)C1 (stereo unspecified)	-0.2	-2.5	-20.2	42.3*	0.8
SMILES	TRHR agonist	D1 ag	D1 antagonist	TRHR PAM	D1 PAM
CCOC(=O)c1ccc(Nc2nc3ccccc3nc2NS(=O)(=O)c2ccc(Cl)cc2)cc1	-0.4	15.1	-40.4*	-6.1	-2.0
COc1ccc(CN2CCc3cc(OC)c(OC)cc3C2)cc1O	0.3	0.7	-47.8*	5.4	-3.6
Cc1sc2ncn(CC(=O)NCC3COc4ccccc4O3)c(=O)c2c1S(=O)(=O)N1CCCCC1 (stereo unspecified)	-0.5	1.7	-36.8*	-11.2	2.4
CCc1nc(NCC2CCCO2)c(C#N)c2c1COC(C)(C)C2 (stereo unspecified)	-1.2	1.2	-34.9*	8.4	-2.1
COc1ccc(-c2cc(C(=O)NCCc3ccccc3)c3cc(C(C)C)ccc3n2)cc1	1.3	7.2	11.9	-3.6	-1.6
CCCc1nnc(SCCSc2nnc(CCC)n2N)n1N	-1.1	11.6	-31.5*	1.7	-1.1
COc1ccc(S(=O)(=O)NCC(c2ccco2)N2CCOCC2)cc1OC (stereo unspecified)	0.7	-0.8	nt	-3.3	-0.4
Cc1ccc(C)c(Cn2c3ccccc3c3cnn(CC(=O)NCCCN4CCOCC4)c(=O)c32)c1	0.1	2.5	-30.4*	-4.8	-4.3
CCOc1ccc(NC(=O)c2c(C)oc3nc(C)nc(N4CCOCC4)c23)cc1	-0.4	-0.6	6.9	5.6	2.9
CCN(Cc1ccccc1)S(=O)(=O)c1ccc(OC)cc1	-0.6	6.1	-34.4*	1.4	3.8
O=[N+]([O-])c1ccc(N/N=C\c2cccn2-c2ccccc2)nc1	9.8	37.4*	0.1	-1.6	4.8
c1ccc2c(c1)ncc1nncn12	1.5	-1.0	0.4	11.2	0.6
CCOC(=O)C(C)Oc1ccc2c(CC)cc(=O)oc2c1C (stereo unspecified)	-0.8	0.7	5.7	-3.7	-2.6
COc1cccc(CNC(=O)c2ccc(NC(=O)N3CCCCc4ccccc43)cc2)c1OC	-0.3	4.2	-59.4*	-3.2	-8.2
CCCn1c(=O)c2sccc2n2c(CCCC(=O)Nc3ccccc3OCC)nnc12	-0.4	1.0	-0.6	-1.3	0.6
CCc1noc(N)c1C(=O)Nc1ccc(Cl)cc1	0.0	-0.9	-1.1	2.5	-5.2
O=C(Nc1ccc(Oc2cccnc2)cc1)c1ccc([N+](=O)[O-])cc1	-0.3	36.7*	-31.0*	7.7	-8.6
CC(C)NCCCOc1ccc(Cl)cc1Br	-0.1	47.0*	-25.3	7.6	-9.9
CCN(CCNS(=O)(=O)c1ccc2c(c1)oc(=O)n2C)c1ccccc1	0.5	3.5	-30.9*	1.1	-7.2
O=C(Nc1ccc(Cl)c(-c2nc3cc(Cl)ccc3o2)c1)c1cc([N+](=O)[O-])ccc1N1CCOCC1	-4.3	1.6	9.7	3.3	-2.0
Cc1ccccc1Nc1nc2ccccc2s1	0.1	37.2*	12.1	8.9	-7.8
OC(CNC1CCCCCC1)COc1cccc2ccccc12 (stereo unspecified)	1.4	44.9*	-14.7	5.1	0.3

Screening results (PubChem BioAssay)
